Reference: PubChem BioAssay (EPA / NIEHS)
Records with an inconclusive call do not appear. Calls of active or inactive are those of the source. How the source made its calls, unless noted: active means hit-call score of the fitted dose curve at least 0.9, where 1 is the maximum; inconclusive means response in the unintended direction; inactive means score below 0.9.

What was measured:
[1] = target: Estrogen receptor (Homo sapiens) (UniProt P03372); test: CCTE_Deisenroth_AIME_384WELL_LUC_Inactive: CCTE's 384-well Estrogen Receptor Transactivation Assay without AIME metabolic competence (ERTA luciferase; metabolism negative), Deisenroth Lab (AID 2284038);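 further: VM7Luc4E2 breast cells given medium preincubated 2 h with S9-free microspheres; hits raise estrogen receptor luciferase signal so potencies reflect agonists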
Sequence of Estrogen receptor (Homo sapiens) (P03372 whole entry, looked up): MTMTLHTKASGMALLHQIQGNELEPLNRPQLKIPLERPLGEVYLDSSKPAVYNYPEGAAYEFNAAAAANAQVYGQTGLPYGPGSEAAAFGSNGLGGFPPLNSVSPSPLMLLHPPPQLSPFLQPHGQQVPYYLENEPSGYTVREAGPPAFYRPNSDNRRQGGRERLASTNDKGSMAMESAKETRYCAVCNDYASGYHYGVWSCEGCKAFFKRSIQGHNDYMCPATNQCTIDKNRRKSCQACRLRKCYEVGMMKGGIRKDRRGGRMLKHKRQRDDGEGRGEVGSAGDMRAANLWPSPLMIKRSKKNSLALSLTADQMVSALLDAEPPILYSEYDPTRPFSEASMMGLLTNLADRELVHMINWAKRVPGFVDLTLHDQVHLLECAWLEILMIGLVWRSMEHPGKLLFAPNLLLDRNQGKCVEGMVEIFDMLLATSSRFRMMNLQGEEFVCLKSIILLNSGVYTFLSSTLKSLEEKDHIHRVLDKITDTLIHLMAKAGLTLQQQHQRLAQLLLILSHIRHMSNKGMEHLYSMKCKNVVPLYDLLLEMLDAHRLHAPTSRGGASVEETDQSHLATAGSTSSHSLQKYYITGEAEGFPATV
In short: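 VM7Luc4E2 ER transactivation, luciferase bioluminescence after 24 h, using medium pre-incubated 2 h with S9-free alginate microspheres. Concentrations 0.002–200 uM; gain of signal fitted relative to 17beta-estradiol.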

[2] = CCTE_Deisenroth_AIME_384WELL_CTox_Inactive: Cytotoxicity Assessment (CTOX) in CCTE's 384-well Estrogen Receptor Transactivation Assay without AIME metabolic competence (metabolism negative), Deisenroth Lab (AID 2284039);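 further: cell viability via live-cell protease substrate cleaved to fluorescent probe; cells exposed 24 h to medium preincubated 2 h with alginate-water beads without S9; loss of fluorescence signal means loss of viability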
In short: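 Fluorescence from a live-cell protease substrate, read after 24 h in VM7Luc4E2 cells, indicated viability. Test medium came from a 2 h AIME step without hepatic S9 (alginate-water microspheres); concentrations spanned 0.002 - 200 uM, single technical replicate per run.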

[3] = target: Estrogen receptor (Homo sapiens) (UniProt P03372); test: CCTE_Deisenroth_AIME_384WELL_LUC_Shift: CCTE's 384-well Estrogen Receptor Transactivation Assay with AIME metabolic competence data shift (ERTA luciferase; difference in metabolism positive and negative), Deisenroth Lab (AID 2284041; active means hit-call score of the fitted dose curve at least 0.9, where 1 is the maximum; inactive means score below 0.9;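 further: shift is response with S9 minus without S9 so positive means metabolism raised ER signal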)
In short: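 Here, parent compounds undergo 2 h phase I metabolism by PB/BNF-induced rat S9 before 24 h transactivation in VM7Luc4E2 cells; the curve models S9-positive minus S9-negative response over a 10-point series.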

| SMILES | outcome [1] | outcome [2] | outcome [3] | AC50 [2] | AC50 [1] | AC50 [3] |
| --- | --- | --- | --- | --- | --- | --- |
| CCCCC/C=C\C/C=C\CCCCCCCC(=O)O | inactive | inactive | inactive | – | – | – |
| CC1=NN(c2ccc(S(=O)(=O)O)cc2)C(=O)C1N=Nc1ccccc1 (stereo unspecified) | inactive | inactive | inactive | – | – | – |
| COC(=O)c1ccccc1C | inactive | inactive | inactive | – | – | – |
| O=C(O)/C=C/c1ccccc1 | inactive | inactive | inactive | – | – | – |
| O=C(O)CC(C(=O)O)S(=O)(=O)O (stereo unspecified) | inactive | inactive | inactive | – | – | – |
| CC(=O)/C=C/C1C(C)=CCCC1(C)C (stereo unspecified) | inactive | inactive | inactive | – | – | – |
| CCCCCCCCCC(C)=O | inactive | inactive | inactive | – | – | – |
| CCCCCCCCCCCCCCCCCCOS(=O)(=O)O | inactive | inactive | inactive | – | – | – |
| CCCCCC(=O)OCC | inactive | – | inactive | 19.8 µM (active) | – | – |
| CC(C)(C)N | inactive | inactive | inactive | – | – | – |
| O=C(Oc1ccccc1)c1ccccc1O | – | inactive | – | – | 53.4 µM (active) | 38.4 µM (active) |
| CCOC(=O)C1=NOC(c2ccccc2)(c2ccccc2)C1 | inactive | inactive | inactive | – | – | – |
| C[Si](C)(C)N[Si](C)(C)C | inactive | inactive | inactive | – | – | – |
| CC(CCC(=O)O)(c1ccc(O)cc1)c1ccc(O)cc1 | – | inactive | – | – | 71.4 µM (active) | 20.7 µM (active) |
| CCCCCC[C@@H](O)C/C=C\CCCCCCCC(=O)OCC(O)CO (stereo partly specified) | inactive | inactive | inactive | – | – | – |
| C=C1C[C@H]2[C@@H]3C=C(C)C4=CC(=O)CC[C@]4(C)[C@H]3CC[C@]2(C)[C@@]1(OC(C)=O)C(C)=O | inactive | inactive | inactive | – | – | – |
| O=C(O)CCC(=O)O | inactive | inactive | inactive | – | – | – |
